INHIBITION data for 52 molecules are collected here from ChEMBL document CHEMBL4513216, “Probing the Open Global Health Chemical Diversity Library for Multistage-Active Starting Points for Next-Generation Antimalarials” (ACS Infect Dis, 2020).

The campaign covered roughly 69,000 compounds. About 8,600 (12%) showed an effect of 50% or more. Many of the other results were omitted from the sample, so strong results are more common in it than they were.

The subject of the experiment is Plasmodium berghei. Kind of experiment: Screen against P. berghei liver stage (PbLuc), transformed with Luciferase, at 10uM. The experiment is classed as functional, HepG2. As to conditions: tested at 10 uM.
Consider `COc1ncc(-c2cc(-c3ccn(C)c3)nc(N)c2C#N)cn1`, for which the INHIBITION was determined as 29.4%. The figure for `Cc1nc(C(C)C)sc1C(=O)NCCn1ccnc1` is 29.8%; for `Cc1nn(C)c2nc(N(Cc3ccccn3)CC3CCCO3)sc12` (configuration not stated) it is 3.17%; for `CC(C)CN1CCc2[nH]cnc2C12CCN(C(=O)c1cccnc1)CC2` it is 16.6%. In the case of `Cc1noc(C2CCC3(CCN(C(=O)c4cnn(C)c4)CC3)O2)n1` (configuration not stated), the INHIBITION was 44.1%. On to `CNC(=O)c1cnc(/C=C/c2ccc(OC)c(O)c2)s1`, for which the INHIBITION was found to be 40.1%. The result for `Cc1cc(N2CCCN3CCC[C@H]3C2)n2nc(C)c(C)c2n1` reads 48.1%; that for `COCCc1noc(CN2CC(n3nc(C)cc3C)C2)n1`, -57.4%. The result for `COc1ccc(C2=CCN(C(=O)CN(CC(N)=O)C(C)C)CC2)cc1` reads 83.2%; that for `CNCc1cc(C)n(-c2ccccc2OC)c1C`, 70.3%; that for `CCc1nnc(CN(CC)C(=O)C2CCC(=O)N(C3CCCC3)C2)o1` (configuration not stated), 15.3%. On to `Cc1cc(C)c2cc(CNCc3ccco3)c3nn(C)c(=O)n3c2c1`, for which the INHIBITION is 60.4%. The result for `O=C(CC1CN(Cc2ccccc2)CCO1)NC1CCSCC1` (configuration not stated) reads 35.1%; that for `COc1cccc(CNc2nc(O)cc(C3CC(=O)N(C)C3)n2)c1` (configuration not stated), 17.1%; that for `CC(C)c1ncc(CN2CCC(O)(c3ccccc3F)CC2)cn1`, 33.04%. In the case of `CCn1c(C)cc(C(=O)N2C[C@@H](C(=O)O)[C@H](c3ccccc3)C2)c1C`, the INHIBITION is on record as 35.8%. The result for `Cc1cc(N2CC(c3n[nH]c4nccnc34)C2)ncn1` reads 18.3%. The figure for `NC(=O)CSc1nccc(-c2ccc3c(c2)OCO3)n1` is -22.6%; for `Cc1n[nH]cc1C(=O)N1CCCC(c2cccc(-n3ccnc3)n2)C1` (configuration not stated) it is -13.7%; for `Cc1cc(C)c2cc(CNCCCN3CCOCC3)c(=O)[nH]c2c1` it is 3.91%. The figure for `Cc1cccc(COC[C@@]23CCC[C@@H]2CN(S(=O)(=O)N(C)C)C3)n1` is 52.6%; for `CC(CN1CCC(CCO)CC1)n1cnc2ccccc21` (configuration not stated) it is -0.217%; for `NC(=O)CN1C[C@@H](c2ccccc2F)[C@@]2(CCCCC(=O)N2)C1` it is 21.95%.

With `O=C(CO[C@@H]1CC[C@H]2[C@H]1OCCN2c1ncccn1)N1CCCC1`, the INHIBITION amounted to 24.6%. Turning to `COCc1c(Cl)cccc1NC(=O)CNC(=O)C(C)(C)C`, the INHIBITION is on record as -17.8%.

On to `Cc1cc(=O)[nH]c(=O)n1COCc1ccccc1`, for which the INHIBITION was found to be 13.6%. For the molecule `CCc1ccc(CN(Cc2ccco2)C(C)C(C)C)nc1` (configuration not stated), the INHIBITION was 60.7%. The result for `CCOc1nnc(CN(CC)CC(=O)NC(C)(C)C)s1` reads 24.7%; that for `Cc1noc2ncnc(N(C)Cc3ccco3)c12`, 10.1%; that for `CCOCC1CN(C(=O)c2ccoc2)Cc2cnn(C)c21` (configuration not stated), 15.6%. The result for `CCc1ocnc1C(=O)N1CCCC(n2nc(C)nc2C)C1` (configuration not stated) reads 11.715%; that for `Cc1nccc(C(=O)N2CCCC(c3cc(C(F)(F)F)[nH]n3)C2)n1` (configuration not stated), 40%.

Regarding `CC(Cn1cccn1)NC(=O)NCc1ccc(C(N)=O)cc1` (configuration not stated), the INHIBITION is given as -98.8%. The figure for `Cc1noc(C)c1CN(C)c1nc(C2CCCC2)nc2c1cnn2C` is 20%; for `CCN(C)C(=O)c1ccc(N(C)Cc2cc(-c3cccnc3)no2)nc1` it is 34%; for `CC(C)n1cc(CN2CCCN(C(=O)c3cc(Cl)c[nH]3)CC2)cn1` it is 54.9%. Take `COC(=O)CCNC(=O)c1cnc(Cc2ccc(F)cc2)s1`: the INHIBITION is 18.3%. The figure for `Cc1cc2c(=O)n(CCSc3ncn[nH]3)cnc2s1` is 29.4%. With `CC(C)Cn1cncc1-c1nc2c([nH]1)CCCNC2=O`, the INHIBITION is listed as -21.8%. The figure for `Cc1nc[nH]c1-c1nccn1-c1ccc(C(N)=O)c(N2CCCC2)c1` is 50.5%. The result for `CCCc1cc(C(=O)N[C@H](C)[C@@H](O)c2ccc(O)cc2)n(C)n1` reads 20.3%. In the case of `Cc1ccccc1N1CCCN(C(=O)CCc2cccnc2)CC1`, the INHIBITION is on record as 59.2%.

On to `O=C(NCCNc1ncccn1)N1CCCC1`, for which the INHIBITION came to -0.113%. The result for `CN(C)C[C@H]1OC[C@@H]2CCN(C(=O)Cc3cccs3)C[C@@H]21` reads 13.7%; that for `O=C(CCCc1nc(C2CC2)no1)N1CCCC(c2ccn[nH]2)C1` (configuration not stated), 52.6%; that for `COCCS(=O)(=O)NCc1ccc(N(C)C)c(C)c1`, 2.65%. The figure for `Cc1nc(-c2cccs2)ccc1C(=O)N1CCN(CCO)CC1` is 27.6%; for `O=C(NCc1cccs1)[C@H]1CC[C@@H]2[C@@H](CCN2C2CCC2)O1` it is -4.88%; for `Cc1ccc(S(=O)(=O)NC(=O)CCc2cscn2)cc1Cl` it is 3.46%. The result for `Cc1noc(C)c1CCC(=O)N1CCn2cccc2C1C` (configuration not stated) reads -19.7%; that for `c1cc(CNCc2ccc(-n3cncn3)nc2)cc(OC2CCCC2)c1`, 75.4%; that for `CC1CCN(c2ccc3c(-c4ncc(C(=O)O)s4)noc3c2)CC1`, 23.1%.
